Laboratory results reported in PubChem BioAssay (EPA / NIEHS).
Records with an inconclusive call do not appear. The source made the active and inactive calls. Rule for the calls: active = hit-call score of the fitted dose curve at least 0.9, where 1 is the maximum; inconclusive = response in the unintended direction; inactive = score below 0.9.

Experiment: ATG_XTT_Cytotoxicity: Cytotoxicity Assessment in the Attagene TRANS-FACTORIAL HepG2 Assay (AID 2283584);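 for AC50: cells exposed to compound for 24 h before reading; active means loss of viability signal versus DMSO baseline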
Description: ATG_XTT_Cytotoxicity is a cell-based, single-readout assay that uses HepG2, a human liver cell line, with measurements taken at 24 hours after chemical dosing in a 24-well plate.ATG_XTT_Cytotoxicity is one of one assay component(s) measured or calculated from the ATG_XTT_Cytotoxicity assay. It is designed to make measurements of cell number, a form of viability reporter, as detected with […] signals by XTT cytotoxicity assay technology.Data from the assay component ATG_XTT_Cytotoxicity was analyzed into 1 assay endpoint. This assay endpoint, ATG_XTT_Cytotoxicity, was analyzed in the positive analysis fitting direction relative to DMSO as the negative control and baseline of activity. Using a type of viability reporter, loss-of-signal activity can be used to understand changes in the viability. Furthermore, this assay endpoint can be referred to as a primary readout, because the performed assay has only produced 1 assay endpoint. To generalize the intended target to other relatable targets, this assay endpoint is annotated to the cell cycle intended target family, where the subfamily is cytotoxicity.
Human liver HepG2 cells are transiently transfected with multiple reporter transcription units (MRTUs) in 6-well plates using FuGene 6 reagent (Roche; 3 ml FuGene/1 mg DNA). The MRTU constructs are regulated by a cis-regulating element (promoter). […] A major difference between the CIS and TRANS system is that in CIS activities of endogenous TFs are measured, whereas the TRANS assay evaluates changes in activities of exogenous, chimeric NR-Gal4 proteins. […] At the end of 24 hour incubation, total RNA was isolated using TriZol reagent (Invitrogen). The isolated RNA is then reverse-transcribed using oligo(dT) primer and Mo-MLV reverse transcriptase (Invitrogen) with DNAse I (Ambion) treatment for 30 min. The one-tenth of the produced cDNA was amplified by PCR using Taq DNA polymerase (Invitrogen) and two reporter sequence-specific primers. The PCR products were fluorescently labeled by primer extension with 6-arboxyfluorescein (6-FAM) 5'-labeled reporter sequence-specific primer (2 min at 95 C, 20 s at 68 C and 10 min at 72 C) and these products were digested with 5U of HpaI (New England Biolabs) for 2h at 37 C. The fragments were purified using Qiaquick PCR columns (Qiagen), analyzed on an ABI 3130xL genetic analyzer (Applied Biosystems) with peak positions identified by using a set of X-rhodamine (ROX)-labeled MapMarker1000 molecular weight standards (BioVentures). The raw capillary electrophoresis data was processed using Attagraph software (Attagene).

Row | SMILES | outcome | AC50
1 | Cc1ccc(C)o1 | inactive | 
2 | Oc1c(Cl)cc(Cl)c(Cl)c1Cc1c(O)c(Cl)cc(Cl)c1Cl | inactive | 
3 | O=[N+]([O-])c1ccc(O)cc1C(F)(F)F | inactive | 
4 | O=c1c(O)c(-c2ccc(O)cc2)oc2cc(O)cc(O)c12 | inactive | 
5 | CCCCN(CCCC)C(=O)N(CCCC)CCCC | inactive | 
6 | CC1CC(O)CC(C)(C)C1 (stereo not given) | inactive | 
7 | CCOc1ccc(N=Nc2ccc(C=Cc3ccc(N=Nc4ccc(OCC)cc4)cc3S(=O)(=O)O)c(S(=O)(=O)O)c2)cc1 | inactive | 
8 | CCCCOC(=O)CCCCCCCC(=O)OCCCC | inactive | 
9 | OCc1ccc(Cl)cc1Cl | inactive | 
10 | O=CCc1ccccc1 | inactive | 
11 | CC(=O)O[C@@H]1CC2CCC1(C)C2(C)C (stereo not given in full) | inactive | 
12 | CC(Oc1cc(Cl)ccc1Cl)C(=O)O (stereo not given) | inactive | 
13 | COc1cc(CCC(C)=O)ccc1O | inactive | 
14 | CCCCCC(=O)CC | inactive | 
15 | CCOc1ccc(NC(=O)CC(C)O)cc1 (stereo not given) | inactive | 
16 | [O-]n1ccccc1=S.[O-]n1ccccc1=S.[Zn+2] |  | 2.87 µM (active)
17 | CCOC(=O)COC(=O)c1cc(Oc2ccc(C(F)(F)F)cc2Cl)ccc1[N+](=O)[O-] | inactive | 
18 | CCCCCCCCCCCCCCN(CCO)CCO |  | 28.3 µM (active)
19 | CC(=O)OCCCc1ccccc1 | inactive | 
20 | CCCC[O][Al]([O]CCCC)[O]CCCC | inactive | 

Row | SMILES | outcome | AC50
21 | C=C(C)[C@@H]1CC=C(C)C(=O)C1 | inactive | 
22 | C=CC(C)C#N (stereo not given) | inactive | 
23 | COc1cc(Cl)c(OC)cc1N | inactive | 
24 | CC(C)CC(C)CC(O)CC(C)C (stereo not given) | inactive | 
25 | CC1C2CC(CC2C2CCCC(O)C2)C1(C)C (stereo not given) | inactive | 
26 | CCCC(C)=O | inactive | 
27 | COC(=O)c1ccc(C)cc1C1=NC(C)(C(C)C)C(=O)N1 (stereo not given) (tested in a mixture with another compound) | inactive | 
28 | CCCCCCCCCCCCS(=O)(=O)Cl | inactive | 
29 | C=C(C)C(=O)OCC(CC)(COC(=O)C(=C)C)COC(=O)C(=C)C | inactive | 
30 | CCCCCCCCSCCO | inactive | 
31 | Cc1ccc(N)c(S(=O)(=O)O)c1 | inactive | 
32 | C[C@@H]1CCN(C(=O)[C@H](CCCN=C(N)N)NS(=O)(=O)c2cccc3c2NC[C@H](C)C3)[C@@H](C(=O)O)C1 | inactive | 
33 | Nc1ccc(NCCO)c([N+](=O)[O-])c1 | inactive | 
34 | C=C(C#N)C(=O)OCC | inactive | 
35 | COc1ccccc1[N+](=O)[O-] | inactive | 
36 | C=C(CC(=O)O)C(=O)O | inactive | 
37 | CCNCCO | inactive | 
38 | CC(C)(N=C=O)c1cccc(C(C)(C)N=C=O)c1 | inactive | 
39 | C=C(C)[C@H]1CC=C(C)C(=O)C1 | inactive | 
40 | C#CC(C)(O)CC(C)C (stereo not given) | inactive | 
